Assay outcomes: PubChem, several laboratories
This is a sample that favours compounds with a hit; in the whole collection about 1% have one here.
PriA SSB inh – inhibitors of Klebsiella pneumoniae PriA binding to SSB C-terminal tail; AlphaScreen SSBct-PriA binding, biotinylated peptide; inhibition, % at 33 µM; actives 0.6% (n = 430,000); AID 1272365; in the data active = inhibition mostly above about 37%, no sharp cut-off; inactive = mostly below about 20%;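 also: plate controls were negative control peptide for no effect and reference peptide for full effect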
FadD28 binding – inhibitors of Mycobacterium tuberculosis FadD28 bisubstrate binding; actives 0.22% (n = 360,000); inhibition, % at 12.5 µM; AID 588549; FadD28 bisubstrate probe binding, fluorescence polarization; in the data active = inhibition above about 8.5%, passing the limit was not always enough
PrP UTR inh – suppresses PrP 5' UTR mRNA reporter expression. cell-based PrP 5' UTR mRNA reporter, plate reader. inhibition, % (concentration not given with the values). actives 0.35% (n = 340,000). AID 488862; in the data active = inhibition above about 52%; also: 0 = median of the neutral control wells
Mtb BioA inh – blocks M. tuberculosis BioA enzyme activity; purified M. tuberculosis BioA enzyme, plate reader; inhibition, % at 9.99 µM; actives 0.096% (n = 360,000); in the data active = inhibition above about 40%
Mtb hypoxia rep – inhibitors of hypoxia-regulated fluorescent reporter in Mycobacterium tuberculosis; M. tuberculosis hypoxia-regulated fluorescent reporter, fluorescence; fluorescence inhibition, % (no concentration beside the values); actives 0.1% (n = 300,000); in the data active = fluorescence inhibition mostly above about 23%, no sharp cut-off; inactive = mostly below about 17%
TcdB inh – blocks C. difficile toxin B glycohydrolase activity. P18177. TcdB glycohydrolase enzymatic assay, plate reader. inhibition, % at 9.99 µM. actives 0.24% (n = 350,000). AID 652162; in the data active = inhibition above about 10%
* = called active by the depositor.

Screening O=C(O)C(c1ccccc1)N1C(=O)/C(=C\c2ccc(-c3ccccc3Cl)o2)SC1=S (stereo unspecified) returned PriA SSB inh -0.4, FadD28 binding 11.2*, PrP UTR inh -22.0, Mtb BioA inh 3.8, Mtb hypoxia rep 19.2 and TcdB inh -0.6.
Screening CCCN1CCCc2cc(CCNS(=O)(=O)c3ccc(C)c(C)c3)ccc21 returned PriA SSB inh 61.0*.
For CCc1ccc(NC(=O)CSc2ncc(S(=O)(=O)c3ccc(C)cc3C)c(=O)[nH]2)cc1 the results were PriA SSB inh 69.0*.
`O=C(NCC1CCCO1)c1ccc2c(c1)N(Cc1ccccc1)C(=O)CS2=O` (stereo unspecified) gave PriA SSB inh -9.6, FadD28 binding -2.3, PrP UTR inh -15.8, Mtb BioA inh -0.5, Mtb hypoxia rep 2.7 and TcdB inh 1.3.
`COc1ccc(C)cc1-n1nnnc1SC(C)C(=O)NC1CCCC1` (stereo unspecified) gave PriA SSB inh 1.7, FadD28 binding -3.0, PrP UTR inh -21.9, Mtb BioA inh 0.0, Mtb hypoxia rep 24.8* and TcdB inh 3.1.
Screening CC(C)(C)C(=O)N1Cc2cncnc2C1 returned PriA SSB inh 18.0.
COCCNC(=S)NN=C(C)CCc1ccc2c(c1)OCO2 was read as PriA SSB inh -4.5 and Mtb hypoxia rep 13.9.
Screening CCOc1ccc(NC(=O)CSc2ncc(-c3ccc(F)cc3)n2Cc2ccco2)cc1 returned PriA SSB inh 43.4*, FadD28 binding -2.6, PrP UTR inh -1.1, Mtb hypoxia rep 12.0 and TcdB inh 0.6.
For COC(=O)c1ccc(C(=O)Nc2ccc(N)cc2N)cc1 the results were PriA SSB inh 39.6*, FadD28 binding -2.8, PrP UTR inh -11.5, Mtb BioA inh -1.7 and Mtb hypoxia rep 15.3.
Screening O=C(NC1CCCC1)C1CC(c2ccc(F)cc2)=NO1 (stereo unspecified) returned PriA SSB inh -20.4, FadD28 binding -0.5, PrP UTR inh -13.9 and Mtb BioA inh -1.2.
`CNC(=S)NCc1ccc2c(c1)cc(C)n2C` gave PriA SSB inh 43.2.
c1ccc2c(c1)[nH]c1c(N3CCN(C4CCCCC4)CC3)ncnc12 was read as PriA SSB inh 1.5, FadD28 binding -4.5, PrP UTR inh -64.7, Mtb BioA inh 8.7 and Mtb hypoxia rep 4.5.
For NC(=O)c1sc2nc3c(c(-c4ccco4)c2c1N)CCC3 the results were PriA SSB inh 1.2, FadD28 binding 2.0, PrP UTR inh 37.4, Mtb BioA inh 3.9, Mtb hypoxia rep -0.4 and TcdB inh 1.8.
Screening CCn1ccnc1CNC(=O)c1cc(COc2ccc(OC)c3ccccc23)on1 returned PriA SSB inh 67.6*.
O=C(C[C@@H]1CC[C@H](NS(=O)(=O)c2cccc(F)c2)[C@@H](CO)O1)N1CCCCC1 was read as Mtb BioA inh 4.2 and TcdB inh 0.9.
`CN(C=O)c1cc([N+](=O)[O-])ccc1OCc1ccccc1` gave PriA SSB inh -0.6, FadD28 binding -1.9, PrP UTR inh -7.7, Mtb BioA inh 3.0 and TcdB inh 1.7.
`Cc1ccccc1-c1nc(CS(=O)CC(=O)NC(C)CCc2ccccc2)c(C)o1` (stereo unspecified) gave PriA SSB inh 59.6*, FadD28 binding 1.7, PrP UTR inh -32.5, Mtb BioA inh 2.1 and Mtb hypoxia rep -10.7.
For Cc1cc2[nH]c(=O)c(=O)[nH]c2cc1S(=O)(=O)NCc1ccc(Cl)cc1 the results were PriA SSB inh -6.0, FadD28 binding -4.9, PrP UTR inh -18.1 and Mtb BioA inh 0.1.
For CC1(C)CC(=O)c2c(nc(SCCC(=O)Nc3ccc(C(C)(C)C)cc3)c(C#N)c2-c2ccccc2)C1 the results were PriA SSB inh -10.0.
Screening O=C(N/N=C/c1cccc(OC(=O)c2ccccc2Cl)c1)c1cccnc1 returned FadD28 binding -22.4, PrP UTR inh 2.9, Mtb BioA inh 50.2* and TcdB inh -0.3.
Screening CC[N+]1=C(C)C(C)(C)c2cc(C)ccc21 returned PriA SSB inh 52.3*, FadD28 binding -7.1, PrP UTR inh -8.6, Mtb BioA inh -6.1, Mtb hypoxia rep 7.9 and TcdB inh 0.0.
